Assay results published in PubChem BioAssay AID1159580 (chemical genetic matrix, 2015).
The campaign covered roughly 5,500 compounds. About 2,000 (36%) were called active. Roughly 18% stayed inconclusive and do not appear here. Rule as the data show it: active = normalized growth mostly below about 0.91 (no sharp cut-off); inconclusive = no clear call, values can overlap the other calls; inactive = mostly above about 0.92. The list shows a part of the results.

Assay: chemical genetic growth profiling, strain panel (AID 1159580);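 also: tested at 20 µM; growth read once vehicle control cultures reached saturation at 30 °C; 1 = growth at the plate median or of vehicle wells; lower values mean less growth of the strain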
Conditions: S. cerevisiae deletion strains, growth OD

Measured: normalized growth

NC(=O)c1cc(N2CC2)c([N+](=O)[O-])cc1[N+](=O)[O-]
inactive: locus YAL040C, strain CLN3, stronger effect = lower value 1 | locus YCL061C, strain MRC1 (second series), stronger effect = lower value 0.994 | locus YDR363W, strain ESC2, stronger effect = lower value 0.993 | locus YER002W, strain NOP16, stronger effect = lower value 1.02 | locus YMR263W, strain SAP30, stronger effect = lower value 1 | locus YMR307W, strain GAS1, stronger effect = lower value 0.986 | locus YNL175C, strain NOP13, stronger effect = lower value 1.02 | locus YNL197C, strain WHI3, stronger effect = lower value 1 | locus YNL224C, strain SQS1, stronger effect = lower value 0.997 | locus YOR083W, strain WHI5 (second series), stronger effect = lower value 1.01
